Reference: PubChem BioAssay AID720704 (The Scripps Research Institute Molecular Screening Center, 2013)
About 660 (0.18%) of roughly 370,000 compounds were called active. The sample as a whole holds a higher share of actives than the screen did. A number with no mark means an inactive call. Cut-off read from the data, not from the text of the source: active = inhibition above about 11%; inactive = the rest.

biological target: 1-phosphatidylinositol 4,5-bisphosphate phosphodiesterase beta-3 (Homo sapiens) (UniProt Q01970); experiment: human PLC-beta3 inhibitors, primary screen, biochemical, fluorescence (AID 720704); conditions: Purified PLC-beta3, fluorogenic substrate, at 12.2 µM, stronger effect = higher value;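 note: 0% = median of compound wells on plate and 100% = full blocker control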
Sequence (Q01970 whole entry, looked up): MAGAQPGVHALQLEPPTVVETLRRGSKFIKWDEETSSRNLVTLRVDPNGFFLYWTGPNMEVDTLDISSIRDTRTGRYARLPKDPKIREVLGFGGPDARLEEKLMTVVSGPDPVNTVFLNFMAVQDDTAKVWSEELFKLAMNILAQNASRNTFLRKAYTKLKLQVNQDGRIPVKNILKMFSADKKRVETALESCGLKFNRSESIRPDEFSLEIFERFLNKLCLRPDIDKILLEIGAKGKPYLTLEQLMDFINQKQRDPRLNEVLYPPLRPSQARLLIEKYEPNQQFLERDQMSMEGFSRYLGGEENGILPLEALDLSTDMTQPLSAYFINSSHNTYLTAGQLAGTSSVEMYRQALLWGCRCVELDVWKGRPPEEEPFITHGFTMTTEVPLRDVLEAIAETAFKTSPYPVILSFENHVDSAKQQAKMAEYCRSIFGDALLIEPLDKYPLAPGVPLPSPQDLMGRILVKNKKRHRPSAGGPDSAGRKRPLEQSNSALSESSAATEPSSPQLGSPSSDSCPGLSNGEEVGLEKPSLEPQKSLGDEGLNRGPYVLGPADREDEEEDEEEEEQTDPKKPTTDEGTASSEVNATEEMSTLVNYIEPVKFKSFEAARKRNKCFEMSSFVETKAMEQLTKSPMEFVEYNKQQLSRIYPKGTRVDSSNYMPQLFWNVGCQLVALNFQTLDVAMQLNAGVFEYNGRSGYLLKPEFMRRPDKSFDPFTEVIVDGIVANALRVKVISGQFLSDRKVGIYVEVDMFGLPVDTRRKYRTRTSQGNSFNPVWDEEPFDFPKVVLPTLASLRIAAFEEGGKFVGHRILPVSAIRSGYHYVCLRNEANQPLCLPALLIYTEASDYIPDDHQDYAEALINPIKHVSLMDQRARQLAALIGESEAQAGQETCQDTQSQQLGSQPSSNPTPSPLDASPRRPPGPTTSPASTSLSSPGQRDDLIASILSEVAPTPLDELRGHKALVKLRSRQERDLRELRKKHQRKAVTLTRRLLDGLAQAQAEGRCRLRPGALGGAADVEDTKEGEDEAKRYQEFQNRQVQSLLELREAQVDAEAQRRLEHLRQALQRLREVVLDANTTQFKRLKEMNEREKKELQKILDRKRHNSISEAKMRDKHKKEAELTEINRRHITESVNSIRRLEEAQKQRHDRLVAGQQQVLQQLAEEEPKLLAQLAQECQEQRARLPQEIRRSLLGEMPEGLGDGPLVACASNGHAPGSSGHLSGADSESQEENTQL

Question: With `CCCCn1c(O)c(C(CC)=NCc2ccco2)c(=O)[nH]c1=O` as the compound, how does the inhibition read?
Answer: 7%

Question: For `CN(C)CCCN=Cc1c(O)n(Cc2ccco2)c(=O)[nH]c1=O`, which inhibition is on record?
Answer: -6.13%

Question: For `CCC(=NCc1ccco1)c1c(O)n(Cc2ccccc2)c(=O)[nH]c1=O`, which inhibition is on record?
Answer: 11.8% (active)

Question: `COC(=O)[C@@H]1C(OC(=O)c2ccccc2)CC2CCC1N2C` (stereo not given in full) was tested. Which inhibition did it give?
Answer: -5.47%

Question: For `CCN1c2nc3c(C)cccn3c(=O)c2CC2(C(=O)N(C)C(=O)N(C)C2=O)C1C` (stereo not given), which inhibition is on record?
Answer: -9.87%

Question: Which inhibition does the source give for `c1ccc(CC2CCCCN2)cc1` (stereo not given) here?
Answer: -1.27%

Question: For `CC(C)(C)[C@]1(O)C[C@@H]2OC(=O)C[C@@]23C(=O)O[C@@H]2OC(=O)[C@H](O)[C@]213`, which inhibition is on record?
Answer: 11.8% (active)

Question: With `CN(C)/C=C(\C=[N+](C)C)c1[nH]ncc1[N+](=O)[O-]` as the compound, how does the inhibition read?
Answer: 3.86%

Question: Which inhibition does the source give for `Cc1cc(C)cc(NC(=S)NC2CC3CCCC(C2)N3Cc2cccs2)c1` (stereo not given) here?
Answer: 5.75%

Question: How did the inhibition turn out when `O=C(COC(=O)Cc1ccccc1)Nc1ccc(F)cc1` was run?
Answer: 3.13%
